SMN2 splice up: SMN2 splice variant enhancement | HEK293 SMN2-luciferase splicing reporter, luminescence, 30-36 h | Potency, µM (highest dose often 46.1 µM), without a hit: at the top dose activity change, positive = activation, usual class: activators | 210,000 compounds, 2.8% hits; further: % of control where 0% means no effect; nearly all actives have a fitted effect of over 55% in size
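HEK293 cells carry an SMN2 […]–luciferase reporter in which exon 7 inclusion puts luciferase in frame. Cells were plated 10-12 h before compound addition, then incubated 30-36 h at 37C. ONE-Glo luminescence was read; sodium butyrate at 4.5 mM final served as control.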
ELG1 genotox: inducers of genotoxicity in HEK293T ELG1-luciferase cells. HEK293T ELG1-luciferase reporter, luminescence, 16 h. Potency, µM (titrated, usually from 46 µM), without a hit: at the top dose activity change, positive = activation, most hits filed as activators. 330,000 compounds, 1.3% hits. AID 504466; further: % of control where 0% means no effect; nearly all actives have a fitted effect of over 60% in size
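HEK293T cells expressing luciferase-tagged ELG1 were treated with compound or DMSO for 16 hr at 37°C. Luciferase activity was then read after 30 min with ONE-Glo at room temperature; rising signal flags genetic stress.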
NPC1 promoter act: activates the NPC1 promoter; 320,000 compounds, 2.4% hits; Potency, µM (highest dose often 9.22 µM), for inactives: at the top dose activation, actives largely listed as activators; Huh7 NPC1 promoter luciferase reporter, 24 h; AID 485313; further: % of control where 0% means no effect; nearly all actives have a fitted effect of over 60% in size
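Luciferase expression driven by the NPC1 promoter was measured in stably transfected Huh7 cells after a 24 h compound incubation, using a luciferase reagent and a luminescence read.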
Rab9 promoter act: Rab9 promoter activation; Huh7 Rab9 promoter-luciferase reporter, luminescence, 24 h; Potency, µM (doses to about 9.22 µM), for inactives: top-dose activation, negative = inhibition, most hits filed as activators; 320,000 compounds, 2.8% hits; further: % of control where 0% means no effect; nearly all actives have a fitted effect of over 60% in size
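Cell-based reporter: Huh7 stable for Rab9 promoter-driven luciferase, plated in reduced-serum medium with 10% FBS at 1500 cells/well, compound-treated 24 h at 37 °C, luminescence read after 10 min reagent.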
uPA surface inh: cell surface uPA generation inhibition. cell surface uPA generation assay, qHTS. Potency, µM (series often up to 38.3 µM), for inactives: at the top dose activity change, negative = inhibition, actives largely listed as inhibitors. 330,000 compounds, 0.31% hits. AID 540303; active means well fitted inhibition curve with a large enough effect; inconclusive means small, poorly fitted or top-dose-only effect; inactive means no such curve, though single readings can be large or run the other way; tested in mouse RAW 264.7 cells; further: on the % scale 0 is the no-effect control and ±100 the full control effect; nearly all actives have a fitted effect of over 55% in size
FLuc modulator: firefly luciferase modulation, counter-screen for miR-21 project; P08659; purified FLuc, Km substrates, luminescence inhibition; Potency, µM (titrated, usually from 57.5 µM), for the others: at the highest dose activity change, negative = inhibition, most hits filed as inhibitors; 360,000 compounds, 6.9% hits;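 further: plate controls were vehicle for no effect and reference inhibitor for full effect; nearly all actives have a fitted effect of over 55% in size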
Target sequence (P08659 whole entry, looked up): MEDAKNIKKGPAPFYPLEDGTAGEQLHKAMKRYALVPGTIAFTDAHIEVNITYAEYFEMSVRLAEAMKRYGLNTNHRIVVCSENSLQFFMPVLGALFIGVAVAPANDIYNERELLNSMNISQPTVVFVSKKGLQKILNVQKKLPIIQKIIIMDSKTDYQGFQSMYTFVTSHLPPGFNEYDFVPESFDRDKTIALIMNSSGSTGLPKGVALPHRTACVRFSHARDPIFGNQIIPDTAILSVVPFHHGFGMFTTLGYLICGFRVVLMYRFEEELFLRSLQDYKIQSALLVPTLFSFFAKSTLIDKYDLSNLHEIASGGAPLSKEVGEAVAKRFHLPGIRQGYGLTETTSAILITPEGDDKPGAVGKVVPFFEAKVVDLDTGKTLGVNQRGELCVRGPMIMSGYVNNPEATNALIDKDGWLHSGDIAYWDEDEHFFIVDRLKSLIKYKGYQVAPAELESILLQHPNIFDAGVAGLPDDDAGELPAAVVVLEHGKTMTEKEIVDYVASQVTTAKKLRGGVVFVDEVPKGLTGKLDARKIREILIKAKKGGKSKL
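Purified P. pyralis luciferase, 10 nM final, with Km-level 10 uM D-luciferin and 10 uM ATP in 50 mM Tris acetate pH 7.5, 10 mM Mg acetate, 0.01% Tween-20, 0.05% BSA; 6-point qHTS titration about 60 µM downward; luminescence read.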
An asterisk follows results filed as active; ? = inconclusive; / = no result given; [ ] = another dose, or the depositor's remark. Most compounds without a hit are left out; they make up all but 7.3% or so of the library. Unless noted, the call rests on the fitted dose curve; in most records, active means well fitted curve in the direction sought with a large enough effect; inconclusive means small, poorly fitted or top-dose-only effect, or another doubt; inactive means no such curve, though single readings can be large; an effect the other way counts as inactive or inconclusive. Potency means the concentration at half of the fitted maximal effect.

SMILES | SMN2 splice up | ELG1 genotox | NPC1 promoter act | Rab9 promoter act | uPA surface inh | FLuc modulator
COc1ccc(NC(=O)Nc2nnc(-c3ccccc3F)s2)cc1 | 14% | 1% | ? | 2.8µM* | 6% | -3%
CCc1ccc(NCc2cc3ccc(OC)cc3n(CC(=O)Nc3ccccc3OC)c2=O)cc1 | / | / | / | / | / | 2%
CCC(=O)N1c2ccccc2CC1C(=O)NCCCN1CCN(c2cccc(Cl)c2)CC1 (centres undefined) | / | / | / | / | / | 6%
COc1ccc(Br)c(C(=O)Nc2nc3ccccc3[nH]2)c1 | / | 24% | ? | ? | 0% | -12%
Cc1cc2nc(-c3cccnc3SCC(=O)NC(C)C)[nH]c2cc1C | 11µM* | 23µM* | 2.8µM* | 2.2µM* | ? | 2.7µM*
COc1ccc(C(=O)/C=C/Nc2c(C)n(C)n(-c3ccccc3)c2=O)c(OC)c1 | 8% | 1% | -2% | -3% | 5% | -1%
N#Cc1ccc(NC(=O)COCc2cc(-c3ccc4c(c3)OCO4)on2)cc1 | / | / | / | / | / | -10%
O=c1[nH]c2ccccc2nc1CCc1ccccc1 | ? | ? | ? | 3.2µM* | 3% | -9%
CC(C)c1cnc2c(c1SCC(=O)Nc1cccc([N+](=O)[O-])c1)c(=O)n(C)c(=O)n2C | / | / | / | / | / | -18%
COc1ccc(/C(N)=N/OC(=O)c2ccc(C)c([N+](=O)[O-])c2)cc1 | -2% | ? | 20% | 21% | 0% | 19µM*
Cc1ccc(C)c(-c2csc(-c3cccnc3)n2)c1 | / | -3% | 8% | 0% | 16% | ?
COc1ccc(CC(=O)O/N=C(\N)c2ccccn2)cc1OC | / | 1% | 9% | 0% | -9% | -14%
CCCCOc1cccc(-c2cc(C(=O)NNC(=S)NCC)c3ccccc3n2)c1 | 21% | ? | 7% | 16% | -11% | 1.5µM*
C/C(=N\NC(=O)c1c(Br)c(C)nn1C)c1cccc(NC(=O)C2CCC2)c1 | 6% | 0% | 0% | -1% | -7% | 19µM*
CCOC(=O)Cc1csc(NC(=O)c2csc3c2CCCC3)n1 | -35% | -5% | -2% | -6% | 7% | 4.8µM*
CCc1ccc(N=C2NC(=O)/C(=C/c3ccc(OCC(=O)O)c(OC)c3)S2)cc1 | / | -1% | -1% | 0% | 7% | ?
Clc1ccc(-c2nc(-c3cnccn3)no2)cc1 | / | ? | 0.56µM* | 0.71µM* | -7% | 2.4µM*
CN(C)C(=O)C1C2NC(=S)N(c3cccc(Cl)c3)C1(C)Oc1ccc(Cl)cc12 (centres undefined) | / | -3% | -8% | -5% | -1% | 0%
CC(C)(C)NC(=O)c1nc2ccccc2s1 | -12% | 5% | 17% | 4% | 6% | -26%
COc1ccc(-c2cc(C(=O)NC(C)c3ccccn3)c3ccccc3n2)cc1OC (centres undefined) | / | -4% | -1% | -6% | -14% | 7.6µM*
Nc1cccc(N)c1 | -5% | / | / | / | / | /
O=C1NN(c2ccccc2)C(=O)/C1=C\c1cccc(OC(=O)c2cccs2)c1 | 0% | 19% | -3% | 2% | 3% | ?
Cc1ccc2[nH]c3c(=O)n(CCC4=CCCCC4)cnc3c2c1 | -3% | 5% | 24% | 17% | 2% | -1%
CC1CCCCN1C(=O)CSc1nnc(-c2ccco2)o1 (centres undefined) | / | 21µM* | 1.8µM* | 2µM* | -2% | 15µM*
COc1ccc(Cc2nnc(-c3ccccc3)o2)cc1 | -13% | / | 17% | ? | -1% | ?
SMILES | SMN2 splice up | ELG1 genotox | NPC1 promoter act | Rab9 promoter act | uPA surface inh | FLuc modulator
CN(C)/C=C/C(=O)/C=C/c1ccc(Cl)cc1 | 13µM* | ? | ? | ? | -8% | 13µM*
CC(C)(C)c1ccc(C(=O)NCCCNC(=O)c2cccnc2)cc1 | / | 21% | 25% | ? | -5% | 17µM*
O=C1/C(=C/c2ccc(C(=O)O)cc2)CCC/C1=C\c1ccc(C(=O)O)cc1 | 18% | 2% | -1% | 0% | 29% | 3%
CCOC(=O)C1=C(CS(=O)(=O)c2ccc(OC)c(Cl)c2)NC(=O)NC1c1cccc(OC)c1 (centres undefined) | 1% | / | / | / | / | 5%
Cc1cccc(C)c1NC(=O)c1sc(-n2nc(C)c(Cc3ccc4c(c3)OCO4)c2C)nc1C | / | / | / | / | / | -5%
CC1=C(C(=O)OCc2ccccc2)C(C2CCCCC2)NC(=O)N1CCCCCC(=O)O (centres undefined) | -3% | / | / | / | / | /
N=c1oc2ccccc2cc1C(=O)Nc1ccc(F)cc1 | / | 5.2µM* | 0.79µM* | 0.5µM* | 5% | 0.85µM*
CC1CCCC(C)N1C(=O)COC(=O)c1cccc(S(=O)(=O)N(C)c2ccccc2)c1 (centres undefined) | / | -3% | -2% | -5% | 5% | ?
COc1cc(NC(=O)c2ccc3c(c2)OCCO3)ccc1NC(=O)c1cccs1 | 20% | 2% | 18% | 18% | -2% | 5.4µM*
COc1ccc(C(=O)CC(=O)C(=O)Nc2cc(OC)ccc2OC)cc1 | / | 0% | -6% | -5% | 0% | -3%
COC(=O)C1C(=O)c2c([nH]c(C(=O)OC3CCCCC3)c2C)CC1C (centres undefined) | 13µM* | ? | 2.8µM* | 2.8µM* | -21% | 1.7µM*
Cc1ccc(-n2c3c(c(=O)[nH]c2=O)C(NC(=O)c2ccccc2F)(C(F)(F)F)C(=O)N3)cc1C (centres undefined) | 6% | / | / | / | / | -2%
Cc1cc(C)n(CC(O)Cn2c3ccccc3c3ccccc32)n1 (centres undefined) | 13µM* | -2% | 0% | -5% | 6% | 2%
COc1ccccc1C(=O)Nc1ccccc1SCc1cc(=O)c2ccccc2[nH]1 | / | / | / | / | / | 0%
Cc1ccc(F)cc1N=Cc1c(O)c2ccccc2oc1=O | / | 3% | -5% | 2% | 18% | ?
Cc1sc2ncn(CC(=O)Nc3ccc(C(F)(F)F)cc3)c(=O)c2c1S(=O)(=O)N1CCN(C)CC1 | -5% | / | / | / | / | -2%
CCCN1Cc2cccc(C(=O)Nc3ccc(CN4CCCC4)cc3)c2C1=O | -2% | 1% | 0% | -17% | -1% | 17µM*
COC(=O)c1cn[nH]c1NC(=S)Nc1ccc(Cl)c(Cl)c1 | 10µM* | 0.41µM* | 0.63µM* | 0.35µM* | / | 0.43µM*
COc1ccc2nc(NC(=S)NC(=O)c3ccco3)sc2c1 | 7.9µM* | ? | 3.2µM* | 1µM* | ? | 0.67µM*
Cc1c(C2=CCN(S(=O)(=O)c3ccc(CC(C)C)cc3)CC2)c2ccccc2n1CC(=O)N1CCCC1 | -3% | / | / | / | / | -9%
COc1ccc(C)cc1NC(=O)C1CCCN(S(=O)(=O)c2ccc3c(c2)oc(=O)n3C)C1 (centres undefined) | 1% | / | / | / | / | 0%
Nn1c(Nc2ccccc2)nc2sc3c(c2c1=O)CCC3 | -51% | ? | 20% | 11% | -4% | 9.5µM*
